# In the supplement of paper PMC9262897, “Low-cost anti-mycobacterial drug discovery using engineered E. coli” (Nature Communications, 2022):
# Structures can show the parent of a compound that is named as a salt. ± gives the standard deviation of the averaged measurements.
# Key:
# Experiment in all cases: growth (OD600 after 10 h); higher = more growth (less inhibition)
# [1] = system: E. coli TESEC Alr+ wild-type control; conditions: compound 0.1 mM; raw OD600 reference: median of DMSO wells 0.241, cell-free background 0.041
# Experimental: (§1)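 TESEC Mtb Alr E. coli, or the Alr+ wild-type control, in 384-well plates with Prestwick library compounds at 0.1 mM and 1% DMSO, across arabinose induction levels of 1E3 to 1E7 nM. Growth is read as OD600 after 10 h at 37 °C in triplicate biological replicates.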
# [2] = system: E. coli TESEC Mtb Alr; conditions: compound 0.1 mM
# Experimental: as §1
# [3] = system: E. coli TESEC Mtb Asd; conditions: compound 0.1 mM
# Experimental: (§2)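 TESEC E. coli strains in which the native enzyme is deleted and replaced by arabinose-inducible Mtb Asd, DapB, CysH or TrpD, each grown in its selective medium. Strains were screened against the Prestwick library at 0.1 mM and 1% DMSO in 384-well format at low and high arabinose induction. Growth is read as OD600 after 10 h in triplicate.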
# [4] = system: E. coli TESEC Mtb DapB; conditions: compound 0.1 mM
# Experimental: as §2
# [5] = system: E. coli TESEC Alr+ wild-type control; conditions: compound 0.1 mM; raw OD600 reference: median of DMSO wells 0.49, cell-free background 0.052
# Experimental: (§3)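 TESEC Mtb Alr E. coli (ΔaraC ΔtolC ΔentC Δalr ΔdadX, arabinose-inducible Mtb Alr) or the Alr+ wild-type control strain, grown in defined M9-fructose medium without D-alanine in 96-well plates with Prestwick library compounds at 0.1 mM and 1% DMSO. Low Alr induction is 0.1 µM arabinose and high induction is 10 mM arabinose.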
# [6] = system: E. coli TESEC Mtb Alr; conditions: compound 0.1 mM; remark: listed apart in the source
# Experimental: as §3
# [7] = arabinose 1000 nM, raw OD600 reference: median of DMSO wells 0.294, cell-free background 0.041
# [8] = arabinose 10000 nM, raw OD600 reference: median of DMSO wells 0.264, cell-free background 0.041
# [9] = arabinose 100000 nM, raw OD600 reference: median of DMSO wells 0.201, cell-free background 0.041
# [10] = arabinose 1000000 nM, raw OD600 reference: median of DMSO wells 0.193, cell-free background 0.041
# [11] = arabinose 10000000 nM, raw OD600 reference: median of DMSO wells 0.146, cell-free background 0.041
# [12] = arabinose induction (level): High, raw OD600 reference: median of DMSO wells 0.331, cell-free background 0.041
# [13] = arabinose induction (level): Low, raw OD600 reference: median of DMSO wells 0.417, cell-free background 0.041
# [14] = arabinose induction (level): High, raw OD600 reference: median of DMSO wells […], cell-free background 0.041
# [15] = arabinose induction (level): Low, raw OD600 reference: median of DMSO wells 0.227, cell-free background 0.041
# [16] = arabinose 100 nM, raw OD600 reference: median of DMSO wells 0.413, cell-free background 0.052
# [17] = arabinose 10000000 nM, raw OD600 reference: median of DMSO wells […], cell-free background 0.052
Compound,growth [1],"growth [2, 7]","growth [2, 8]","growth [2, 9]","growth [2, 10]","growth [2, 11]","growth [3, 12]","growth [3, 13]","growth [4, 14]","growth [4, 15]",growth [5],"growth [6, 16]","growth [6, 17]"
CN(C)CCOC(c1ccc(Cl)cc1)c1ccccn1 (stereo not drawn) [Carbinoxamine maleate salt],0.2081 ± 0.00038,0.297 ± 0.017,0.265 ± 0.006,0.196 ± 0.034,0.187 ± 0.018,0.13 ± 0.011,0.259 ± 0.023,0.44 ± 0.01,0.193 ± 0.01,0.23 ± 0.016,0.438 ± 0.022,0.393 ± 0.015,0.332 ± 0.021
COc1ccc2[nH]c([S+]([O-])Cc3ncc(C)c(OC)c3C)nc2c1 (stereo not drawn) [Omeprazole],0.19 ± 0.0022,0.232 ± 0.0033,0.2749 ± 0.0018,0.168 ± 0.011,0.122 ± 0.0034,0.131 ± 0.0049,0.298 ± 0.04,0.388 ± 0.025,0.167 ± 0.0081,0.1748 ± 0.0014,0.409 ± 0.01,0.399 ± 0.016,0.263 ± 0.018
CC(C)(C(=O)O)c1ccc(C(O)CCCN2CCC(C(O)(c3ccccc3)c3ccccc3)CC2)cc1 (stereo not drawn) [Fexofenadine HCl],0.228 ± 0.0075,0.314 ± 0.0088,0.285 ± 0.0078,0.212 ± 0.017,0.184 ± 0.011,0.157 ± 0.0041,0.235 ± 0.015,0.348 ± 0.069,0.201 ± 0.025,0.266 ± 0.036,0.567 ± 0.054,0.431 ± 0.0065,0.309 ± 0.013
Nc1ccn([C@@H]2CS[C@H](CO)O2)c(=O)n1 [Lamivudine],0.239 ± 0.0031,0.292 ± 0.011,0.262 ± 0.0097,0.211 ± 0.037,0.209 ± 0.0042,0.144 ± 0.0079,0.353 ± 0.0047,0.425 ± 0.021,0.18 ± 0.013,0.207 ± 0.016,0.563 ± 0.13,0.407 ± 0.0069,0.357 ± 0.0056
C=C1c2c(Cl)ccc(O)c2C(O)=C2C(=O)[C@]3(O)C(O)=C(C(N)=O)C(=O)[C@@H](N(C)C)[C@@H]3[C@@H](O)[C@H]12.O=C(O)c1cc(S(=O)(=O)O)ccc1O [Meclocycline sulfosalicylate],0.0437 ± 0.0018,0.0465 ± 0.0035,0.04467 ± 0.00042,0.047 ± 0.001,0.04453 ± 0.00031,0.0463 ± 0.0019,0.0721 ± 0.0074,0.0594 ± 0.0053,0.156 ± 0.089,0.05473 ± 0.00042,0.05223 ± 0.00012,0.0611 ± 0.00062,0.0561 ± 0.00065
COc1cc2nc(N(C)CCCNC(=O)C3CCCO3)nc(N)c2cc1OC (stereo not drawn) [Alfuzosin hydrochloride],0.215 ± 0.0062,0.286 ± 0.005,0.252 ± 0.0042,0.192 ± 0.027,0.142 ± 0.008,0.155 ± 0.011,0.24 ± 0.029,0.361 ± 0.029,0.217 ± 0.007,0.229 ± 0.006,0.462 ± 0.029,0.4 ± 0.013,0.318 ± 0.013
CCCNC(C)C(=O)Nc1c(C)csc1C(=O)OC (stereo not drawn) [Articaine hydrochloride],0.249 ± 0.0025,0.3163 ± 0.0008,0.266 ± 0.0049,0.213 ± 0.013,0.162 ± 0.0036,0.147 ± 0.0054,0.257 ± 0.064,0.442 ± 0.02,0.205 ± 0.016,0.236 ± 0.043,0.47 ± 0.023,0.407 ± 0.015,0.316 ± 0.021
CC(C)Cc1ccc([C@H](C)C(=O)O)cc1 [S-(+)-ibuprofen],0.236 ± 0.012,0.269 ± 0.013,0.24 ± 0.006,0.166 ± 0.0055,0.194 ± 0.0082,0.129 ± 0.0024,0.262 ± 0.015,0.311 ± 0.0056,0.196 ± 0.014,0.18 ± 0.016,0.615 ± 0.082,0.402 ± 0.012,0.329 ± 0.004
CC(C)CC(=O)N[C@H](C(=O)N[C@H](C(=O)N[C@@H](CC(C)C)[C@@H](O)CC(=O)N[C@@H](C)C(=O)N[C@@H](CC(C)C)[C@@H](O)CC(=O)O)C(C)C)C(C)C [Pepstatin A],0.226 ± 0.0077,0.307 ± 0.0049,0.271 ± 0.0051,0.234 ± 0.043,0.202 ± 0.02,0.15 ± 0.0034,0.419 ± 0.028,0.427 ± 0.064,0.172 ± 0.0073,0.246 ± 0.046,0.468 ± 0.053,0.412 ± 0.005,0.345 ± 0.036
CCCCC(O)c1ccccc1 (stereo not drawn) [Fenipentol],0.242 ± 0.0077,0.295 ± 0.005,0.253 ± 0.0059,0.233 ± 0.035,0.178 ± 0.0054,0.149 ± 0.0015,0.346 ± 0.079,0.357 ± 0.036,0.227 ± 0.013,0.227 ± 0.025,0.542 ± 0.07,0.403 ± 0.0094,0.337 ± 0.017
CN(Cc1ccc(C(C)(C)C)cc1)Cc1cccc2ccccc12 [Butenafine Hydrochloride],0.182 ± 0.0021,0.177 ± 0.0088,0.2 ± 0.0095,0.147 ± 0.0047,0.0789 ± 0.0012,0.116 ± 0.0035,0.204 ± 0.012,0.182 ± 0.019,0.15 ± 0.019,0.169 ± 0.02,0.399 ± 0.012,0.312 ± 0.013,0.11 ± 0.0097
O=C(CCCN1CCC(O)(c2ccc(Cl)cc2)CC1)c1ccc(F)cc1 [Haloperidol],0.216 ± 0.0039,0.265 ± 0.012,0.273 ± 0.0054,0.192 ± 0.015,0.172 ± 0.0034,0.14 ± 0.0019,0.395 ± 0.047,0.452 ± 0.028,0.187 ± 0.0073,0.248 ± 0.034,0.354 ± 0.006,0.4348 ± 0.0041,0.239 ± 0.012
CC(C)(C)NC[C@H](O)COc1ccccc1C1CCCC1 [Penbutolol sulfate],0.211 ± 0.0068,0.225 ± 0.0034,0.321 ± 0.0081,0.162 ± 0.011,0.128 ± 0.0083,0.142 ± 0.013,0.205 ± 0.028,0.295 ± 0.038,0.184 ± 0.013,0.207 ± 0.015,0.429 ± 0.019,0.412 ± 0.0049,0.261 ± 0.047
Cc1ncc(CO)c(CO)c1O [Pyridoxine hydrochloride],0.258 ± 0.0075,0.302 ± 0.013,0.2532 ± 0.0016,0.238 ± 0.034,0.174 ± 0.0032,0.168 ± 0.017,0.344 ± 0.1,0.37 ± 0.022,0.215 ± 0.011,0.239 ± 0.04,0.544 ± 0.025,0.428 ± 0.0097,0.32 ± 0.013
Cc1ccc(NC(=O)c2ccc(CN3CCN(C)CC3)cc2)cc1Nc1nccc(-c2cccnc2)n1 [Imatinib],0.171 ± 0.0085,0.23 ± 0.0032,0.241 ± 0.00089,0.141 ± 0.009,0.119 ± 0.0081,0.161 ± 0.0024,0.185 ± 0.02,0.334 ± 0.063,0.185 ± 0.011,0.217 ± 0.02,0.455 ± 0.046,0.4192 ± 0.0028,0.241 ± 0.018
CN1CCC(OC(c2ccccc2)c2ccccc2)CC1 [Diphenylpyraline hydrochloride],0.221 ± 0.013,0.294 ± 0.021,0.256 ± 0.0056,0.162 ± 0.0083,0.141 ± 0.0025,0.1486 ± 0.0014,0.237 ± 0.035,0.461 ± 0.077,0.211 ± 0.013,0.246 ± 0.0048,0.47 ± 0.021,0.4078 ± 0.0034,0.303 ± 0.015
